Measurements: the supplement of paper PMC8728848
Many of the other results were omitted from the sample, so the strongest signals are more common in it than they were.

B1: HHL-2 (Homo sapiens), P07307 (protein)
chain: MAKDFQDIQQLSSEENDHPFHQGEGPGTRRLNPRRGNPFLKGPPPAQPLAQRLCSMVCFSLLALSFNILLLVVICVTGSQSEGHRGAQLQAELRSLKEAFSNFSSSTLTEVQAISTHGGSVGDKITSLGAKLEKQQQDLKADHDALLFHLKHFPVDLRFVACQMELLHSNGSQRTCCPVNWVEHQGSCYWFSHSGKAWAEAEKYCQLENAHLVVINSWEEQKFIVQHTNPFNTWIGLTDSDGSWKWVDGTDYRHNYKNWAVTQPDNWHGHELGGSEDCVEVQPDGRWNDDFCLQVYRWVCEKRRNATGEVA
B2: Erv41-EDTA (Saccharomyces cerevisiae), Q04651 (protein)
chain: MKFLVNVALVFMVVYISYIYAAAPEHHHHHHDYDIPTTENLYFQGAMGYIDQQYVVDSQVRDTVQINMDIYVNTKCDWLQINVRDQTMDRKLVLEELQLEEMPFFIPYDTKVNDINEIITPELDEILGEAIPAEFREKLDTRSFFDESDPNKAHLPEFNGCHVFGSIPVNRVSGELQITAKSLGYVASRKAPLEELKFNHVINEFSFGDFYPYIDNPLDNTAQFNQDEPLTTYVYYTSVVPTLFKKLGAEVDTNQYSVNDYRYLYKDVAAKGDKMPGIFFKYNFEPLSIVVSDVRL

How the values were obtained:
Assay in all cases: glycan array binding signal (z-score within array); higher = stronger binding
Details in all cases: glycan notation: IUPAC condensed, linker removed
[1] = target: Neu5Ac(b2-6)GalNAc
Procedure, shortened: (§1)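 The binding signal is a Z-score computed within each array. Data were drawn from 3228 arrays in the Consortium for Functional Glycomics database, restricted to those with a known protein sequence. Scores were averaged over arrays of the same protein sequence at different concentrations or buffers, and over linkers, and negative values can be taken as non-binding.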

[2] = target: Fuc(a1-2)Gal(b1-3)GlcNAc(b1-2)Man(a1-3)[Fuc(a1-2)Gal(b1-3)GlcNAc(b1-2)Man(a1-6)]Man(b1-4)GlcNAc(b1-4)GlcNAc
Procedure, shortened: as §1

[3] = target: Fuc(a1-2)Gal(b1-3)GlcNAc(b1-3)[Fuc(a1-2)Gal(b1-3)GlcNAc(b1-6)]GalNAc
Procedure, shortened: as §1

[4] = target: Fuc(a1-2)Gal(b1-4)GlcNAc(b1-3)Gal(b1-4)GlcNAc
Procedure, shortened: as §1

[5] = target: Fuc(a1-2)Gal(b1-4)GlcNAc6S
Procedure, shortened: as §1

[6] = target: Fuc(a1-2)Gal3S(b1-4)GlcNAc
Procedure, shortened: as §1

[7] = target: Fuc(a1-2)[Gal(a1-3)]Gal(b1-3)GalNAc(b1-3)Gal(a1-4)Gal(b1-4)Glc
Procedure, shortened: as §1

[8] = target: Fuc(a1-2)[Gal(a1-3)]Gal(b1-3)GlcNAc(b1-2)Man(a1-3)[Fuc(a1-2)[Gal(a1-3)]Gal(b1-3)GlcNAc(b1-2)Man(a1-6)]Man(b1-4)GlcNAc(b1-4)[Fuc(a1-6)]GlcNAc
Procedure, shortened: as §1

[9] = target: Fuc(a1-2)[GalNAc(a1-3)]Gal(b1-4)GlcNAc(b1-3)Gal(b1-4)GlcNAc(b1-3)Gal(b1-4)GlcNAc
Procedure, shortened: as §1

[10] = target: Fuc(a1-3)[Gal3S(b1-4)]Glc
Procedure, shortened: as §1

[11] = target: Gal(a1-3)Gal(b1-3)[Fuc(a1-4)]GlcNAc(b1-2)Man(a1-3)[Gal(a1-3)Gal(b1-3)[Fuc(a1-4)]GlcNAc(b1-2)Man(a1-6)]Man(b1-4)GlcNAc(b1-4)GlcNAc
Procedure, shortened: as §1

[12] = target: Gal(a1-3)Gal(b1-4)[Fuc(a1-3)]GlcNAc
Procedure, shortened: as §1

[13] = target: Gal(a1-3)Gal(b1-4)[Fuc(a1-3)]GlcNAc(b1-2)Man(a1-3)[Gal(a1-3)Gal(b1-4)[Fuc(a1-3)]GlcNAc(b1-2)Man(a1-6)]Man(b1-4)GlcNAc(b1-4)GlcNAc
Procedure, shortened: as §1

[14] = target: Gal(b1-3)GalNAc(b1-3)Gal(a1-4)Gal(b1-4)Glc
Procedure, shortened: as §1

[15] = target: Gal(b1-3)GlcNAc(b1-3)Gal(b1-4)GlcNAc(b1-3)Gal(b1-4)GlcNAc(b1-2)[Gal(b1-3)GlcNAc(b1-3)Gal(b1-4)GlcNAc(b1-3)Gal(b1-4)GlcNAc(b1-6)]Man(a1-6)[Gal(b1-3)GlcNAc(b1-3)Gal(b1-4)GlcNAc(b1-3)Gal(b1-4)GlcNAc(b1-2)Man(a1-3)]Man(b1-4)GlcNAc(b1-4)[Fuc(a1-6)]GlcNAc
Procedure, shortened: as §1

[16] = target: Gal(b1-4)GlcNAc(b1-2)Man(a1-6)Man(b1-4)GlcNAc(b1-4)GlcNAc
Procedure, shortened: as §1

[17] = target: Gal(b1-4)GlcNAc(b1-3)Gal(b1-4)GlcNAc(b1-3)Gal(b1-4)GlcNAc(b1-2)Man(a1-3)[Gal(b1-4)GlcNAc(b1-3)Gal(b1-4)GlcNAc(b1-3)Gal(b1-4)GlcNAc(b1-2)Man(a1-6)]Man(b1-4)GlcNAc(b1-4)[Fuc(a1-6)]GlcNAc
Procedure, shortened: as §1

[18] = target: Gal(b1-4)GlcNAc(b1-3)Gal(b1-4)GlcNAc(b1-3)Gal(b1-4)GlcNAc(b1-2)[Gal(b1-4)GlcNAc(b1-3)Gal(b1-4)GlcNAc(b1-3)Gal(b1-4)GlcNAc(b1-6)]Man(a1-6)[Gal(b1-4)GlcNAc(b1-3)Gal(b1-4)GlcNAc(b1-3)Gal(b1-4)GlcNAc(b1-2)Man(a1-3)]Man(b1-4)GlcNAc(b1-4)[Fuc(a1-6)]GlcNAc
Procedure, shortened: as §1

[19] = target: Gal(b1-4)GlcNAc(b1-3)Gal(b1-4)GlcNAc(b1-3)Gal(b1-4)GlcNAc(b1-3)Gal(b1-4)GlcNAc(b1-2)Man(a1-3)[Gal(b1-4)GlcNAc(b1-3)Gal(b1-4)GlcNAc(b1-3)Gal(b1-4)GlcNAc(b1-3)Gal(b1-4)GlcNAc(b1-2)Man(a1-6)]Man(b1-4)GlcNAc(b1-4)[Fuc(a1-6)]GlcNAc
Procedure, shortened: as §1

[20] = target: Gal(b1-4)GlcNAc(b1-3)Gal(b1-4)GlcNAc(b1-3)Gal(b1-4)GlcNAc(b1-3)Gal(b1-4)GlcNAc(b1-2)[Gal(b1-4)GlcNAc(b1-3)Gal(b1-4)GlcNAc(b1-3)Gal(b1-4)GlcNAc(b1-3)Gal(b1-4)GlcNAc(b1-6)]Man(a1-6)[Gal(b1-4)GlcNAc(b1-3)Gal(b1-4)GlcNAc(b1-3)Gal(b1-4)GlcNAc(b1-3)Gal(b1-4)GlcNAc(b1-2)Man(a1-3)]Man(b1-4)GlcNAc(b1-4)[Fuc(a1-6)]GlcNAc
Procedure, shortened: as §1

[21] = target: Gal(b1-4)GlcNAc(b1-3)Gal(b1-4)GlcNAc(b1-3)Gal(b1-4)GlcNAc(b1-3)Gal(b1-4)GlcNAc(b1-3)Gal(b1-4)GlcNAc(b1-2)Man(a1-3)[Gal(b1-4)GlcNAc(b1-3)Gal(b1-4)GlcNAc(b1-3)Gal(b1-4)GlcNAc(b1-3)Gal(b1-4)GlcNAc(b1-3)Gal(b1-4)GlcNAc(b1-2)Man(a1-6)]Man(b1-4)GlcNAc(b1-4)[Fuc(a1-6)]GlcNAc
Procedure, shortened: as §1

[22] = target: Gal(b1-4)GlcNAc(b1-3)Gal(b1-4)GlcNAc(b1-3)[Gal(b1-4)GlcNAc(b1-3)Gal(b1-4)GlcNAc(b1-6)]GalNAc
Procedure, shortened: as §1

[23] = target: Gal(b1-4)GlcNAc(b1-6)GalNAc
Procedure, shortened: as §1

[24] = target: Gal3S(b1-3)GalNAc
Procedure, shortened: as §1

[25] = target: Gal6S(b1-4)GlcNAc6S
Procedure, shortened: as §1

[26] = target: GalNAc(b1-4)GlcNAc(b1-3)GalNAc(b1-4)GlcNAc
Procedure, shortened: as §1

[27] = target: GlcA(b1-3)GlcNAc
Procedure, shortened: as §1

[28] = target: GlcNAc(a1-3)Gal(b1-4)GlcNAc
Procedure, shortened: as §1

[29] = target: GlcNAc(b1-2)Man(a1-3)[GlcNAc(b1-4)][GlcNAc(b1-2)Man(a1-6)]Man(b1-4)GlcNAc(b1-4)[Fuc(a1-6)]GlcNAc
Procedure, shortened: as §1

[30] = target: GlcNAc(b1-2)[GlcNAc(b1-6)]Man(a1-6)[GlcNAc(b1-2)Man(a1-3)]Man(b1-4)GlcNAc(b1-4)[Fuc(a1-6)]GlcNAc
Procedure, shortened: as §1

[31] = target: GlcNAc(b1-3)Gal(b1-4)GlcNAc(b1-3)Gal(b1-4)GlcNAc(b1-2)[GlcNAc(b1-3)Gal(b1-4)GlcNAc(b1-3)Gal(b1-4)GlcNAc(b1-6)]Man(a1-6)[GlcNAc(b1-3)Gal(b1-4)GlcNAc(b1-3)Gal(b1-4)GlcNAc(b1-2)Man(a1-3)]Man(b1-4)GlcNAc(b1-4)[Fuc(a1-6)]GlcNAc
Procedure, shortened: as §1

Binder	glycan array binding signal (z-score) [1]	glycan array binding signal (z-score) [2]	glycan array binding signal (z-score) [3]	glycan array binding signal (z-score) [4]	glycan array binding signal (z-score) [5]	glycan array binding signal (z-score) [6]	glycan array binding signal (z-score) [7]	glycan array binding signal (z-score) [8]	glycan array binding signal (z-score) [9]	glycan array binding signal (z-score) [10]	glycan array binding signal (z-score) [11]	glycan array binding signal (z-score) [12]	glycan array binding signal (z-score) [13]	glycan array binding signal (z-score) [14]	glycan array binding signal (z-score) [15]	glycan array binding signal (z-score) [16]	glycan array binding signal (z-score) [17]	glycan array binding signal (z-score) [18]	glycan array binding signal (z-score) [19]	glycan array binding signal (z-score) [20]	glycan array binding signal (z-score) [21]	glycan array binding signal (z-score) [22]	glycan array binding signal (z-score) [23]	glycan array binding signal (z-score) [24]	glycan array binding signal (z-score) [25]	glycan array binding signal (z-score) [26]	glycan array binding signal (z-score) [27]	glycan array binding signal (z-score) [28]	glycan array binding signal (z-score) [29]	glycan array binding signal (z-score) [30]	glycan array binding signal (z-score) [31]
B1	-0.379																														
B2		0.618	2.18	-0.317	0.642	-0.093	-0.396	0.605	0.784	-0.042	-0.414	-0.74	2.1	1.08	1.31	-0.604	1.64	2.65	2.2	2.63	3.41	1.32	1.98	0.809	-0.128	-0.339	-0.217	-0.577	0.162	2.54	1.25
